Among the test systems are SK-MEL-2 melanoma; EKVX NSCLC; SN12C renal; UO-31 renal; TK-10 renal; A498 renal; CCRF-CEM leukemia; MOLT-4 leukemia; SR leukemia; RPMI-8226 leukemia; OVCAR-8 ovarian; OVCAR-5 ovarian; OVCAR-4 ovarian; SK-OV-3 ovarian; IGROV1 ovarian; OVCAR-3 ovarian; HS 578T breast; NCI/ADR-RES ovarian.
What all share (assay): NCI-60 one-dose screen, 48 h (100 = growth as untreated, 0 = no growth, -100 = all killed)
Holding throughout (conditions): 10 µM unless noted

Compounds without any hit were thinned out: in the full panel of roughly 83,000, 20% have a hit.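 Each cell line was grown in a 96-well plate and treated with one concentration of compound for 48 hours. Values below 10 were considered active.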 A number with no mark means an inactive call. Activity calls are given as the source filed them.

This note sets out measurements from PubChem BioAssay (NCI).

As for `CNCCCOc1c(Br)cc(CCNC(=O)/C(Cc2cc(Br)c(OC)c(Br)c2)=N/O)cc1Br`, the growth in the assay with SK-MEL-2 melanoma is -54.7% (active); with EKVX NSCLC, 26.3%; in the assay with SN12C renal, -74% (active); in the assay on UO-31 renal, -44.9% (active); in the assay on TK-10 renal, 34.7%; in the assay on A498 renal it was 31.9%. Besides, the growth in the assay with CCRF-CEM leukemia was -9.15% (active); in the assay with MOLT-4 leukemia, -17.4% (active); with SR leukemia it was -57% (active); in the assay with RPMI-8226 leukemia it was -30.7% (active); in the assay on OVCAR-8 ovarian, 2.04% (active); in the assay on OVCAR-5 ovarian, 36.2%. Besides, the growth with OVCAR-4 ovarian is 14.3%; with SK-OV-3 ovarian, 37.2%; in the assay with IGROV1 ovarian, 6.03% (active); in the assay on OVCAR-3 ovarian, -25.4% (active); in the assay with HS 578T breast, -17.9% (active); in the assay on NCI/ADR-RES ovarian, 9.44% (active).

With `CC(=O)Oc1ccc(C(OC(C)=O)OC(C)=O)cc1`, the growth in the assay with SK-MEL-2 melanoma is 104%; in the assay on EKVX NSCLC, 94.1%; with SN12C renal, 102%; in the assay with UO-31 renal, 89.8%; in the assay on TK-10 renal it was 98.8%; with A498 renal, 92.3%. Also, the growth in the assay with CCRF-CEM leukemia was 94.5%; in the assay with MOLT-4 leukemia, 91.1%; in the assay with SR leukemia, 88.8%; in the assay with RPMI-8226 leukemia, 107%; with OVCAR-8 ovarian it was 114%; in the assay with OVCAR-5 ovarian, 108%. Further, the growth is 117% with OVCAR-4 ovarian; 97.6% with SK-OV-3 ovarian; 109% with IGROV1 ovarian; 103% in the assay with OVCAR-3 ovarian; 105% in the assay with HS 578T breast; 103% in the assay on NCI/ADR-RES ovarian.

On to `CC(Cl)(CCl)CS(=O)(=O)c1ccc(Cl)cc1` (stereo not drawn), for which the growth in the assay on SK-MEL-2 melanoma was 99.1%; in the assay with EKVX NSCLC, 103%; in the assay on SN12C renal it was 105%; with UO-31 renal, 92.8%; with TK-10 renal, 93.2%; with A498 renal it was 77.2%. Besides, the growth with CCRF-CEM leukemia is 109%; in the assay on MOLT-4 leukemia it was 101%; in the assay on SR leukemia it was 96.2%; with RPMI-8226 leukemia, 99.8%; in the assay on OVCAR-8 ovarian it was 97.4%; with OVCAR-5 ovarian, 113%. Further, the growth is 111% with OVCAR-4 ovarian; 102% in the assay with SK-OV-3 ovarian; 115% with IGROV1 ovarian; 110% in the assay with OVCAR-3 ovarian; 97.3% in the assay on HS 578T breast; 110% with NCI/ADR-RES ovarian.

For the compound `COc1ccc(/C(Cl)=N/N=C(\Cl)c2cc(OC)c(OC)c(OC)c2)cc1OC(C)=O`, the growth in the assay with SK-MEL-2 melanoma is 92.3%; in the assay with EKVX NSCLC, 111%; with SN12C renal, 96.1%; in the assay on UO-31 renal, 65.5%; with TK-10 renal, 81.1%; with A498 renal it was 90.2%. In addition, the growth in the assay on CCRF-CEM leukemia is 94.4%; in the assay on MOLT-4 leukemia, 82.4%; in the assay with SR leukemia, 77.4%; with RPMI-8226 leukemia, 89.4%; in the assay on OVCAR-8 ovarian, 79.9%; with OVCAR-5 ovarian, 107%. Further, the growth in the assay with OVCAR-4 ovarian is 99.4%; with SK-OV-3 ovarian, 80%; with IGROV1 ovarian it was 105%; with OVCAR-3 ovarian, 101%; with HS 578T breast it was 90.4%; in the assay with NCI/ADR-RES ovarian, 89.1%.

For the compound `O[C@@H]1CCO[C@H](c2ccc3ccccc3c2)C1`, the growth was 96% in the assay on SK-MEL-2 melanoma; 102% in the assay on EKVX NSCLC; 101% in the assay on SN12C renal; 93.4% in the assay with UO-31 renal; 93.9% with TK-10 renal; 73.3% in the assay on A498 renal. In addition, the growth with CCRF-CEM leukemia is 103%; with MOLT-4 leukemia it was 99.1%; with SR leukemia, 95.7%; in the assay on RPMI-8226 leukemia it was 96.4%; in the assay with OVCAR-8 ovarian, 106%; with OVCAR-5 ovarian, 110%. The growth with OVCAR-4 ovarian was 105%; in the assay with SK-OV-3 ovarian it was 108%; in the assay with IGROV1 ovarian, 107%; in the assay with OVCAR-3 ovarian, 106%; with HS 578T breast it was 100%; with NCI/ADR-RES ovarian, 106%.

For `CC(/C=C/C=C(\C)[C@H](O)[C@H](C)C(=O)O[C@H]1C[C@H](C)C=C2C=C[C@@]3(C)O[C@@H](O)CC(=O)[C@]3(C)[C@H]21)=C\C=C\C(=O)O`, the growth with SK-MEL-2 melanoma was -46.9% (active); with EKVX NSCLC it was -0.933% (active); in the assay with SN12C renal, 3.38% (active); in the assay on UO-31 renal, 18.8%; with TK-10 renal it was 15.5%; in the assay on A498 renal, -38.9% (active). Besides, the growth in the assay on CCRF-CEM leukemia is 8.62% (active); in the assay on MOLT-4 leukemia, 1.42% (active); in the assay with SR leukemia, 1.43% (active); with RPMI-8226 leukemia, 27.6%; in the assay on OVCAR-8 ovarian, 21.6%; in the assay with OVCAR-5 ovarian, 18.6%. Besides, the growth in the assay on OVCAR-4 ovarian is 23%; with SK-OV-3 ovarian, 2.67% (active); with IGROV1 ovarian, 5.48% (active); in the assay on OVCAR-3 ovarian, 2.71% (active); in the assay with HS 578T breast, -3.26% (active); with NCI/ADR-RES ovarian, 53.8%.

Take `Cl[C@@H]1CCO[C@H](c2cc3ccccc3c3ccccc23)C1`: the growth in the assay on SK-MEL-2 melanoma is 101%; in the assay with EKVX NSCLC, 90.8%; in the assay with SN12C renal, 95.4%; in the assay on UO-31 renal it was 89.2%; in the assay on TK-10 renal it was 92.8%; in the assay on A498 renal, 77.2%. Further, the growth with CCRF-CEM leukemia was 85.9%; with MOLT-4 leukemia, 98%; in the assay on SR leukemia it was 93.8%; with RPMI-8226 leukemia it was 83.3%; in the assay on OVCAR-8 ovarian, 98.9%; with OVCAR-5 ovarian, 91.5%. The growth was 94.8% in the assay with OVCAR-4 ovarian; 97.2% in the assay with SK-OV-3 ovarian; 97.9% in the assay on IGROV1 ovarian; 108% in the assay on OVCAR-3 ovarian; 103% in the assay on HS 578T breast; 103% in the assay on NCI/ADR-RES ovarian.

Consider `COc1ccc(Cl)cc1NC(=O)c1cc2c([nH]1)-c1nc(NC(=O)C(C)(C)C)sc1CC2`, for which the growth is 83% with SK-MEL-2 melanoma; 50.4% in the assay with EKVX NSCLC; 38.6% in the assay on SN12C renal; 58.8% in the assay on UO-31 renal; 66.6% in the assay on TK-10 renal; 79.2% with A498 renal. In addition, the growth was 52% with CCRF-CEM leukemia; 58.6% in the assay with MOLT-4 leukemia; 28.2% in the assay with SR leukemia; 83.8% in the assay on RPMI-8226 leukemia; 26.8% with OVCAR-8 ovarian; 108% with OVCAR-5 ovarian. Also, the growth in the assay on OVCAR-4 ovarian was 57%; in the assay on SK-OV-3 ovarian, 82.1%; in the assay on IGROV1 ovarian, 65.3%; in the assay with HS 578T breast, 44%; in the assay on NCI/ADR-RES ovarian, 40.9%.
